Source: PubChem
Sampled rows, rich in hits. Any-hit rate of the full collection: about 1.6%.
F-actin modifier: modifiers of F-actin cytoskeleton organization, primary screen, imaging, HUVEC, phalloidin staining, high-content imaging; HUVEC TNFa F-actin phalloidin imaging; inhibition, % at 2 µM; hit rate 0.18% among 91,000; AID 836, 2007;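 active = inhibition above the batch mean plus 3 SD and confirmed as a hit by visual image inspection, cut at about 30% in these data, passing the limit was not always enough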
TNFa cytotox: cytotoxicity in TNFa-stimulated HUVEC, primary screen, cytotoxicity control for VCAM1 expression modulator project, imaging, Hoechst nuclei count; HUVEC TNFalpha-stimulated, Hoechst cell count; cell count reduction, % at 2 µM; hit rate 0.17% among 93,000;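 active = cell count reduction exceeding the screen mean by over 5 SD, scaled to untreated wells per plate, cut at about 78% in these data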;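 also: cells counted after 24 h of TNF alpha exposure following the 1 h pretreatment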
S1P2 antag: human S1P2 receptor antagonists, primary screen, cell-based. Sphingosine 1-phosphate receptor 2 (Homo sapiens), O95136. cell-based S1P2 antagonist assay, inhibition at 5 uM. inhibition, % at 5 µM. hit rate 0.21% among 97,000. AID 736, 2007; in the data active = inhibition above about 45%;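 also: CRE beta-lactamase reporter cells expressing human S1P2 stimulated with S1P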
Target sequence (O95136 whole entry, looked up): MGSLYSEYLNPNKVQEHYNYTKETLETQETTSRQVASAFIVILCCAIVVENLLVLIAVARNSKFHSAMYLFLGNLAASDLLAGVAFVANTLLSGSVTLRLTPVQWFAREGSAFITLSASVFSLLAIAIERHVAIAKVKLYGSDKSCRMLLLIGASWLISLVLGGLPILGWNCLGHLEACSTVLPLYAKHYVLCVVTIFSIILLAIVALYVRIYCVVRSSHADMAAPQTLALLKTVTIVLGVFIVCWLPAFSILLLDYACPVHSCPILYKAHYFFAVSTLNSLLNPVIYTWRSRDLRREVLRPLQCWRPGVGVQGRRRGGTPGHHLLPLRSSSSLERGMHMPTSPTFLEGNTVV
VCAM1 TNFa inh: inhibitors of TNFa-induced VCAM1 expression, primary screen, imaging, HUVEC, TNFa stimulus, immunofluorescence; HUVEC TNFa-induced VCAM-1 immunofluorescence, high-content imaging; inhibition, % at 2 µM; hit rate 0.48% among 95,000; AID 802, 2007;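 active = inhibition above the batch mean plus 3 SD, with images confirmed as a hit by eye, cut at about 37% in these data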
S1P2 agonist: S1P2 receptor agonists, primary screen, cell-based; Sphingosine 1-phosphate receptor 2 (Homo sapiens), O95136; S1P2-expressing cell line, agonist reporter read-out; activation, % at 4.5 µM; hit rate 0.46% among 97,000; in the data active = activation above about 16%
E-sel TNF inh: E-selectin induction blockers in HUVEC – imaging, immunofluorescence, high content, primary screen. inhibition, % at 2 µM. hit rate 0.71% among 120,000. HUVEC TNFa-induced E-selectin immunofluorescence. AID 1246, 2008;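 active = inhibition above the batch mean plus 3 SD, and confirmed as a hit on visual image review, cut at about 43% in these data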
A number is an active result.

How did CCCCN(C(=O)c1cc(OC)c(OC)c(OC)c1)C1=CC2CCC(C1)N2C (stereo unspecified) do in these assays?
F-actin modifier: inactive; TNFa cytotox: inactive; S1P2 antag: inactive; VCAM1 TNFa inh: inactive; S1P2 agonist: inactive; E-sel TNF inh: 98

Results for CCC(C)N(C(=O)COc1ccc(NC(C)=O)cc1)C1CCS(=O)(=O)C1 (stereo unspecified) ?
E-sel TNF inh: inactive

What do the screens show for `COc1ccc(-n2nc3c(c2NC(=O)c2cc(Br)ccc2Cl)CS(=O)C3)cc1` (stereo unspecified)?
F-actin modifier: inactive; TNFa cytotox: inactive; S1P2 antag: inactive; VCAM1 TNFa inh: inactive; S1P2 agonist: inactive; E-sel TNF inh: 83

What do the screens show for `COCCCNCCCCOc1ccc(OCc2ccccc2)cc1`?
E-sel TNF inh: 66

Results for CCOc1cc(C(=O)Nc2ccc3c4c(cccc24)C(=O)N3CC)cc(OCC)c1OCC ?
F-actin modifier: inactive; TNFa cytotox: inactive; S1P2 antag: inactive; VCAM1 TNFa inh: inactive; S1P2 agonist: inactive; E-sel TNF inh: inactive

How did CCN1CCc2c(OCc3ccc(C)cc3)cccc2C1=O do in these assays?
E-sel TNF inh: inactive

Results for CCS(=O)(=O)Nc1ccc(-c2cc(-c3ccccc3)c3cc(C)ccc3n2)cc1 ?
E-sel TNF inh: 79

Results for N#CCN1CCCC(C(N)=O)C1 (stereo unspecified) ?
E-sel TNF inh: inactive

What do the screens show for `CCOC(=O)N1CCC(NC(=O)c2cc(S(=O)(=O)N(CC)CC)ccc2F)CC1`?
TNFa cytotox: inactive; S1P2 antag: inactive; VCAM1 TNFa inh: inactive; S1P2 agonist: inactive; E-sel TNF inh: inactive

Results for CCCOc1ccccc1Cn1c(=O)oc2ccc(C)cc21 ?
F-actin modifier: inactive; TNFa cytotox: inactive; S1P2 antag: inactive; VCAM1 TNFa inh: inactive; S1P2 agonist: inactive; E-sel TNF inh: inactive

How did CC(C)C(c1nnnn1C(C)(C)C)N1CCN(c2cccc(Cl)c2)CC1 (stereo unspecified) do in these assays?
F-actin modifier: inactive; TNFa cytotox: inactive; S1P2 antag: inactive; VCAM1 TNFa inh: inactive; S1P2 agonist: inactive; E-sel TNF inh: inactive

Results for O=C1/C(=C/c2ccc(N3CCOCC3)o2)SC(=Nc2ccccc2)N1CCc1c[nH]c2ccccc12 ?
F-actin modifier: inactive; TNFa cytotox: inactive; S1P2 antag: 68; VCAM1 TNFa inh: inactive; S1P2 agonist: inactive; E-sel TNF inh: inactive

Results for O=C1C(c2ccccc2)SC(=Nc2ccccc2)N1S(=O)(=O)c1ccccc1 (stereo unspecified) ?
F-actin modifier: inactive; TNFa cytotox: inactive; S1P2 antag: inactive; VCAM1 TNFa inh: inactive; S1P2 agonist: inactive; E-sel TNF inh: inactive

What do the screens show for `Cc1ccc2nc(-c3ccc(NS(C)(=O)=O)cc3)cc(-c3ccccc3)c2c1`?
F-actin modifier: inactive; S1P2 antag: inactive; VCAM1 TNFa inh: inactive; S1P2 agonist: inactive; E-sel TNF inh: inactive

How did O=C1CCSc2cccc3cccc(c23)N1 do in these assays?
F-actin modifier: inactive; TNFa cytotox: 84; S1P2 antag: inactive; VCAM1 TNFa inh: 90; S1P2 agonist: inactive

What do the screens show for `COc1cc2c(cc1OC)-c1cc(NC3CCCCC3)nc(=O)n1CC2`?
F-actin modifier: inactive; TNFa cytotox: inactive; S1P2 antag: inactive; VCAM1 TNFa inh: inactive; S1P2 agonist: 33

Results for COc1ccccc1N(CC(=O)N/N=C(\C)c1cccc(Br)c1)S(C)(=O)=O ?
E-sel TNF inh: inactive

Results for CCCCOc1ccc(-c2nnn(C(C)C(=O)OCC)n2)cc1 (stereo unspecified) ?
F-actin modifier: inactive; TNFa cytotox: inactive; S1P2 antag: inactive; VCAM1 TNFa inh: inactive; S1P2 agonist: inactive; E-sel TNF inh: 66

What do the screens show for `COC(=O)c1cc(S(=O)(=O)N2CCOCC2)c(N2CCOCC2)cc1N1CCOCC1`?
E-sel TNF inh: 56

Results for CCOc1ccccc1C(=O)Nc1ccc(-c2nnc(-c3ccc(C)cc3)o2)cc1 ?
F-actin modifier: inactive; TNFa cytotox: inactive; S1P2 antag: inactive; VCAM1 TNFa inh: inactive; S1P2 agonist: inactive; E-sel TNF inh: 72.0

Results for Cc1ccc(NC(=O)C2=C(c3ccccc3)S(=O)(=O)CCS2(=O)=O)cc1 ?
E-sel TNF inh: 79

How did COCCCNC(=O)CC(C)c1ccccc1 (stereo unspecified) do in these assays?
E-sel TNF inh: inactive
